# Source: PubChem
# In the library only some 18% were active in any assay of this set; here they are far more common.
# IL1B secr inh: qHTS for Inhibitors of Inflammasome Signaling: IL-1-beta AlphaLISA Primary Screen; THP-1 LPS/ATP IL-1B secretion, AlphaLISA, 16 h; active compounds read low; 360,000 compounds, 4.7% hits; AID 743279, 2014; activity change, % at 57.5 µM; in the data active means activity change below about -50%; inconclusive means mostly about -30% to -49%
#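 THP-1 cells pretreated 1 hr with compounds (up to 57.5 uM final), then stimulated with LPS (250 ng/mL final) plus ATP (1.25 mM final); secreted IL-1B measured by AlphaLISA after 16 hr, decreased signal indicating inhibition.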
# Six1-Eya2 blk: qHTS Assay for Inhibitors of the Six1/Eya2 Interaction | Homeobox protein SIX1 (Homo sapiens) + Protein phosphatase EYA2 (Homo sapiens), … | AlphaScreen GST-Six1/His-Eya2 binding, biochemical; active compounds read low | activity change, % (concentration not given with the values) | 360,000 compounds, 0.56% hits | AID 651725, 2012; in the data active means activity change below about -65%; inconclusive means mostly about -30% to -63%
#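 AlphaScreen with GST-Six1 and His-Eya2 (5X mix: 250 nM and 500 nM), glutathione donor and nickel acceptor beads; buffer 50 mM Tris pH 8.0, 300 mM NaCl, 1 mM TCEP; 1 h at 37 C in the dark.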
# DT40 TDP1 no CPT: qHTS for Inhibitors of human tyrosyl-DNA phosphodiesterase 1 (TDP1): qHTS in cells in absence of CPT; DT40 Tdp1-/- hTDP1 cells, no CPT, ATP luminescence, 48 h; Potency, µM (highest dose often 46.2 µM), for the others: at the top dose activity change, negative = growth inhibition, hits mostly inhibitors; 420,000 compounds, 15% hits; AID 686978, 2013; further: potency means the concentration at half of the fitted maximal effect; nearly all actives have a fitted effect of over 55% in size
#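 Cells were dispensed at 400 per well, compounds added by pin tool, plates incubated ≥48 hr at 37 °C, then CellTiter-Glo added for 30 min at room temperature before luminescence reading. Line: DT40 Tdp1-/- complemented with hTDP1; camptothecin omitted.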
# CtBP-E1A inh: qHTS Assay for Inhibitors of the CtBP/E1A Interaction; CtBP / adenovirus E1A interaction (AlphaScreen); AlphaScreen GST-E1A/His-CtBP binding, 1536-well; active compounds read low; activity change, % (no concentration beside the values); 340,000 compounds, 0.49% hits; in the data active means activity change below about -65%; inconclusive means mostly about -30% to -63%
#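 Steps: dispense buffer (Tris pH 8.0, NaCl 300 mM, TCEP 1 mM, BSA, Tween 20); add 5X protein mix (GST-E1A, His-CtBP, 125 nM each); pin 23 nL compound; 2 h at 37 °C, dark; add 5X beads (50 ug/mL); 1 h; read.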
# TDP1 cell CPT: qHTS for Inhibitors of human tyrosyl-DNA phosphodiesterase 1 (TDP1): qHTS in cells in presence of CPT; chicken DT40 Tdp1-/-;hTDP1 cells + 20 nM CPT, ATP luminescence, 48 h; Potency, µM (series often up to 46.2 µM), for inactives: top-dose activity change, negative = growth inhibition, actives largely listed as inhibitors; 420,000 compounds, 12% hits; AID 686979, 2013; further: potency means the concentration at half of the fitted maximal effect; nearly all actives have a fitted effect of over 55% in size
#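 Chicken DT40 Tdp1-/- cells complemented with human TDP1, 400 cells/well, exposed to compounds plus 20 nM camptothecin for at least 48 h at 37 C; viability read as ATP content by CellTiter-Glo luminescence.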
# TDP1 inh: qHTS Assay for Inhibitors of Tyrosyl-DNA Phosphodiesterase (TDP1). Potency, µM (series often up to 130 µM), inactives show top-dose activity change, negative = inhibition, most hits filed as inhibitors. Tyrosyl-DNA phosphodiesterase 1 (Homo sapiens), Q9NUW8. 350,000 compounds, 0.28% hits. recombinant TDP1, AlphaScreen DNA substrate cleavage; further: potency means the concentration at half of the fitted maximal effect; nearly all actives have a fitted effect of over 40% in size
# Target sequence (Q9NUW8 whole entry, looked up): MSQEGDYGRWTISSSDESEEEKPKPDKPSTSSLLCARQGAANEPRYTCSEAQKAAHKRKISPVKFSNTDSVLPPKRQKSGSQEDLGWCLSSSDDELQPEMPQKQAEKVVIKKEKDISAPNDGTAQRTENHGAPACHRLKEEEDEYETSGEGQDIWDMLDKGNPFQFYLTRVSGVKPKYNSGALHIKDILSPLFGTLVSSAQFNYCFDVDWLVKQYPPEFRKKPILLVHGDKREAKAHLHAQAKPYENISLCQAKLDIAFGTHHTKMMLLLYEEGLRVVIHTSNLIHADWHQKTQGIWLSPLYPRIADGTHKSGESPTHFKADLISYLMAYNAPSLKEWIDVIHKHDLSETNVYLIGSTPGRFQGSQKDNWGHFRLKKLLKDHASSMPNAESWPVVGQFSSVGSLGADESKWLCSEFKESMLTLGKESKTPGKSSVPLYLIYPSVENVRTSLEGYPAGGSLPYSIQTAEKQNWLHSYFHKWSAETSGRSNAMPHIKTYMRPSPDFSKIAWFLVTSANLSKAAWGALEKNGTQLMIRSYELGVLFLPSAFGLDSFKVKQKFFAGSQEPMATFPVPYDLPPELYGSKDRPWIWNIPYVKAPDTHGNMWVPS
#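 Recombinant E. coli-expressed Tdp1 (1 nM) preincubated with compound 15 min at RT, then 5'-biotin/3'-phosphotyrosine-FITC DNA substrate (15 nM) added for 5 min. AlphaScreen beads (10 ug/ml) added, 10 min RT; tyrosine-FITC cleavage read as signal loss.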
# * hit, by the source's call; i = inactive; ? = inconclusive; . = no result given; [ ] = dose if it differs, or a comment. Unless noted, the call rests on the fitted dose curve; in most records, active means well fitted curve in the direction sought with a large enough effect; inconclusive means small, poorly fitted or top-dose-only effect, or another doubt; inactive means no such curve, though single readings can be large; an effect the other way counts as inactive or inconclusive. On the % scale 0 is the no-effect control and ±100 the full control effect.
SMILES,IL1B secr inh,Six1-Eya2 blk,DT40 TDP1 no CPT,CtBP-E1A inh,TDP1 cell CPT,TDP1 inh
COc1ccc(NC(=O)Cn2c(-c3ccccc3)cc(C(C)=O)c2C)c(OC)c1,4,15,5%,10,-7%,-1%
COc1ccc(-c2csc3nc(C)nc(N4CCC(C)CC4)c23)cc1OC,9,-7,18µM*,-22,21µM*,0%
CCCOc1ccc(Oc2nc(NCC(C)C)nc(N(C)C)n2)nn1,.,.,13µM*,.,?,2%
Cc1nc2c(cc1C(=O)N/N=C/c1ccc(O)c(O)c1)c(=O)n(C)c(=O)n2C,-10,?,?,?,?,0%
COc1ccc(C2NC(=O)NC(C)=C2C(=O)OCC2CCCCC2)cc1OC (stereo not drawn),-21,-2,?,.,-27%,.
O=C(CSc1ccccc1)Nc1ccc2c(c1)C(=O)NC2=O,5,-6,2%,.,0%,0%
COc1ccc(NS(=O)(=O)c2ccc3c(c2)CCN3C(=O)C2CC2)cc1OC,.,.,5.2µM*,.,8.2µM*,2%
Cc1cc(F)ccc1C(O)c1ncc(-c2cccc(F)c2)[nH]1 (stereo not drawn),-17,-4,?,-6,-9%,.
COc1cccc(CNS(=O)(=O)c2cc(-c3cc(C)no3)ccc2C(C)C)c1,-24,5,?,0,21µM*,0%
CN1CCN(C(c2ccc(Cl)cc2)c2cc(Cl)c3cccnc3c2O)CC1 (stereo not drawn),-64*,?,16µM*,-80*,?,-5%
O=C(OCc1cn([C@@H]2C[C@H](c3ccc(Cl)cc3)N(CC3CCCCC3)C[C@H]2O)nn1)c1ccccc1,3,10,?,0,?,.
CN(Cc1cc(Cl)cc(Cl)c1O)Cc1c(O)ccc2ccccc12,-96*,-14,?,-12,?,.
Cc1oc2c(CN3CCCC(C)C3)c(O)ccc2c(=O)c1-c1ccccc1 (stereo not drawn),5,0,20%,12,-4%,.
Cc1cc(N/N=C\c2ccccc2)nc(-c2ccccc2O)n1,?,0,?,-1,?,1%
O=C(COc1cccc2c1CCN(Cc1ccccc1F)C2=O)N1CCOCC1,.,.,.,.,.,4%
Cc1nc(SCC(=O)c2cc3ccccc3oc2=O)c(C#N)c(C)c1C(=O)Nc1ccccc1,.,.,.,.,.,-8%
CCc1ccccc1N(C(=O)c1snc(C(N)=O)c1N)C(C(=O)NCC1CCCO1)c1ccc(OC)c(OC)c1 (stereo not drawn),8,-3,12µM*,6,16µM*,2%
CC(=O)Nc1ccc([N+](=O)[O-])c(CS(=O)(=O)c2ccc(C)cc2)c1[N+](=O)[O-],45,-1,23µM*,-1,?,11%
Cc1nnc(NCCc2ccccc2)c2ccccc12,-19,49,23µM*,0,?,1%
Cc1cc(C)c(C(=O)COC(=O)c2nn(C)c(=O)c3ccccc23)cc1C,30,-2,-7%,4,-18%,1%
COc1ccccc1CNC(=O)C1CCN(S(=O)(=O)c2ccc(N3CCCC3=O)cc2)CC1,1,-2,?,0,-29%,1%
CCOC(=O)CC(NC(=O)c1ccc(C)cc1)c1ccc(C)cc1 (stereo not drawn),-23,-1,?,2,-3%,4%
CC(C)(C)c1ccc(CN2C3=NCCCN3c3ccccc32)cc1,-54*,-3,7.3µM*,2,7.3µM*,0%
C=CCn1c(=NC(=O)c2sc3ccccc3c2Cl)sc2cc(S(N)(=O)=O)ccc21,-4,8,?,11,?,-3%
COc1ccc(OCC(=O)Nc2ccc(C(=O)OCc3cc(=O)n4nc(C)sc4n3)cc2)cc1,.,.,21µM*,.,13µM*,-1%
SMILES,IL1B secr inh,Six1-Eya2 blk,DT40 TDP1 no CPT,CtBP-E1A inh,TDP1 cell CPT,TDP1 inh
CCc1ccc(CN2CCC(n3nccc3NC(=O)c3cccc(F)c3)CC2)cc1,-25,-2,?,6,?,3%
Cc1ccc([C@H]2C[C@@H](O)[C@H](n3cc(COC(=O)c4ccccc4)nn3)CN2C(=O)c2cccs2)cc1,16,-11,26µM*,-18,?,.
COc1ccc(-c2[nH]ncc2CN(C)Cc2cnccn2)c(OC)c1,-7,4,2%,0,-1%,-10%
COC(=O)/C(=C\c1ccc([N+](=O)[O-])cc1)NC(=O)c1ccccc1,39,-25,-18%,-91*,-2%,.
Oc1ccc(-c2csc(-c3cccnc3)n2)cc1O,-78*,-9,23µM*,-13,18µM*,.
COc1ccc(NC(=O)CSc2nc(C)c3c(c2C#N)CCCC3)cc1,-2,0,-12%,1,?,0%
CC(=O)c1ccc(N2CCN(S(=O)(=O)c3ccc4c(c3)CC(C)N4C(C)=O)CC2)cc1 (stereo not drawn),50,?,7.3µM*,-23,23µM*,3%
O=C(Nc1ccc(S(=O)(=O)N2CCCC2)cc1)c1ccc(CN2CCc3ccccc3C2)cc1,-2,-10,4.1µM*,-11,8.2µM*,-3%
COc1cccc(C(=O)NCc2nnc(SCC(=O)Nc3nccs3)n2-c2ccccc2)c1,7,-5,-18%,-3,-21%,5%
O=C(Nc1cccc(NC(=O)c2ccccc2Cl)c1)c1ccco1,-2,-1,-13%,-1,-27%,1%
COc1cc(OC)c2c(C)cc(=O)oc2c1,?,-5,4%,-13,10%,.
COCCCN1CCc2nc(SCC(=O)Nc3ccc(C)c(Cl)c3)[nH]c(=O)c2C1,.,.,?,.,?,-3%
CCc1cccc(C)c1NC(=O)Cn1ncc2c3ccccc3n(Cc3ccccc3)c2c1=O,.,.,8.2µM*,.,10µM*,-8%
CC1(C)CC2CC(C)(CN2C(=S)Nc2ccccc2)C1 (stereo not drawn),2,-6,?,2,?,2%
